Results filed as inconclusive are left out. Entries that show only a call come without a potency. Activity calls are given as the source filed them. Calls come from the whole dose curve; as a rule, active = well fitted inhibition curve with a large enough effect; inconclusive = small, poorly fitted or top-dose-only effect; inactive = no such curve, though single readings can be large or run the other way.

Chain of N-terminal Xaa-Pro-Lys N-methyltransferase 1 (Homo sapiens) (Q9BV86 whole entry, looked up): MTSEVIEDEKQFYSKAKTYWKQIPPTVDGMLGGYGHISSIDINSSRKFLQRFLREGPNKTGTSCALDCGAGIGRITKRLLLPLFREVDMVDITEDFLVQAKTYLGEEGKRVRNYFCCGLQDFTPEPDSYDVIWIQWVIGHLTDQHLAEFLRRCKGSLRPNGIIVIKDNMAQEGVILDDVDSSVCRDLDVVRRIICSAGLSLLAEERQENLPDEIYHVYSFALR

The assay has as its target N-terminal Xaa-Pro-Lys N-methyltransferase 1 (Homo sapiens) (UniProt Q9BV86). The assay can be described thus: qHTS Assay for Inhibitors of N-terminal methyltransferase 1 (NTMT1): MTaseGlo Assay Confirmatory Screen, Round 1. As to conditions: Recombinant NTMT1, MTase-Glo SAH luminescence; series mostly up to 57.1 µM. An outline of the steps: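 Luminescence from MTase-Glo conversion of SAH to ATP measured activity after a 30 min RT reaction with 1 µM SPKRIA substrate, 100 µM SAM and 125 nM enzyme. Normalization used no-enzyme and DMSO controls, followed by Hill fitting.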
For orientation: In qHTS, concentration-response curves come from the screen itself.
As to `COc1cc2c(NC3CCN(C(C)C)CC3)nc(N3CCC(F)(F)CC3)nc2cc1OCCCN1CCCCC1`, the Potency result is “inactive”. Consider `Nc1ncnc2c1ncn2[C@@H]1O[C@@H](CO)[C@H](O)[C@H]1O`, for which the Potency result was “inactive”. In the case of `Nc1ncnc2c1ncn2[C@@H]1O[C@H](CO)[C@@H](O)[C@@H]1O`, the Potency entry was “inactive”. As for `Cc1ccccc1CNc1ncnc2c1ncn2[C@@H]1O[C@H](CO)[C@@H](O)[C@H]1O`, the Potency entry is “inactive”. With `Nc1nc(=S)c2ncn([C@H]3O[C@@H](CO)[C@@H](O)[C@@H]3O)c2[nH]1`, the Potency result is “inactive”. As for `Nc1nc(Cl)nc2c1ncn2[C@H]1C[C@H](O)[C@@H](CO)O1`, the Potency result is “inactive”. To `CNC(=O)[C@H]1O[C@H](n2cnc3c(NCc4cccc(I)c4)nc(Cl)nc32)[C@@H](O)[C@@H]1O` belongs “inactive”; to `COc1cc2c(NC3CCN(C)CC3)nc(N3CCCCC3)nc2cc1OCCOCCN1CCCC1`, “inactive”.

`O=S(=O)(O)c1ccc(Nc2ncnc3c2ncn3[C@@H]2O[C@H](CO)[C@@H](O)[C@H]2O)cc1`: the Potency result is “inactive”. On to `CSc1nc(N)c2ncn([C@@H]3O[C@H](COP(=O)(O)OP(=O)(O)OP(=O)(O)O)[C@@H](O)[C@H]3O)c2n1`, for which the Potency result was “inactive”. `OC[C@H]1O[C@@H](n2cnc3c(NC4CCCCC4)ncnc32)[C@H](O)[C@@H]1O`: the Potency entry was “inactive”. As to `COc1cc2nc(N3CCCN(C)CC3)nc(N(C)C)c2cc1OC`, the Potency result is “inactive”. Consider `OC[C@@H]1O[C@@H](n2cnc3c(N[C@H]4CCC[C@@H]4O)ncnc32)[C@H](O)[C@H]1O`, for which the Potency entry is “inactive”. As for `Nc1ncnc2c1[nH]c(=S)n2C1OC(CO)C(O)C1O` (stereo not given), the Potency result was “inactive”. Turning to `Nc1ncnc2c1[nH]c(=O)n2C1OC(CO)C(O)C1O` (stereo not given), the Potency entry is “inactive”.

The values are drawn from PubChem BioAssay AID1347145 (National Center for Advancing Translational Sciences (NCATS), 2019).
